Read-out in experiment [1]: Interleukin-6 (IL6), IL6 (gene 3569)
Put plainly: BSK_CASM3C_IL6: BioMAP Diversity Plus: CASM3C Assay for Interleukin-6 (IL6) Biomarker Activity for (AID 2283040). To be noted: primary human coronary artery smooth muscle cells; actives raise or lower the signal.

Read-out in experiment [2]: Tissue plasminogen activator (tPA), PLAT (gene 5327)
The experiment is described as follows: BSK_BE3C_tPA: BioMAP Diversity Plus: BE3C Assay for Tissue plasminogen activator (tPA) Biomarker Activity (AID 2283041).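 Further: tPA level quantified by ELISA one day after compound addition.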 To be noted: primary human bronchial epithelial cells; actives raise or lower the signal. A digest of the protocol: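 Human primary bronchial epithelial cells were dosed with chemical and tPA biomarker levels measured by ELISA 24 hours later. Activity was fitted bidirectionally against DMSO as negative control and baseline.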

Read-out in experiment [3]: Interleukin-8 (IL8), CXCL8 (gene 3576)
The experiment is described as follows: BSK_CASM3C_IL8: BioMAP Diversity Plus: CASM3C Assay for Interleukin-8 (IL8) Biomarker Activity (AID 2283042).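 Further: IL-8 protein level quantified by ELISA.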 As to conditions: primary human coronary artery smooth muscle cells; actives raise or lower the signal.

Read-out in experiment [4]: Human Leukocyte Antigen - DR isotype (HLADR), HLA-DRA (gene 3122)
The experiment is described as follows: BSK_CASM3C_HLADR: BioMAP Diversity Plus: CASM3C Assay for Human Leukocyte Antigen - DR isotype (HLADR) Biomarker Activity (AID 2283043).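 Further: cell-surface HLA-DR protein level quantified by ELISA.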 As to conditions: primary human coronary artery smooth muscle cells; actives raise or lower the signal.

Read-out in experiment [5]: Macrophage colony-stimulating factor (MCSF), CSF1 (gene 1435)
Put plainly: BSK_CASM3C_MCSF: BioMAP Diversity Plus: CASM3C Assay for Macrophage colony-stimulating factor (MCSF) Biomarker Activity (AID 2283044).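 Further: M-CSF protein amount quantified by ELISA after 24 h exposure.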 To be noted: primary human coronary artery smooth muscle cells; actives raise or lower the signal.

Read-out in experiment [6]: Low-density lipoprotein receptor (LDLR), LDLR (gene 3949)
The experiment is described as follows: BSK_CASM3C_LDLR: BioMAP Diversity Plus: CASM3C Assay for Low-density lipoprotein receptor (LDLR) Biomarker Activity (AID 2283045).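 Further: LDLR protein level on the cell surface quantified by ELISA.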 To be noted: primary human coronary artery smooth muscle cells; actives raise or lower the signal.

Read-out in experiment [7]: Monocyte Chemoattractant Protein-1 (MCP1), CCL2 (gene 6347)
Put plainly: BSK_CASM3C_MCP1: BioMAP Diversity Plus: CASM3C Assay for Monocyte Chemoattractant Protein-1 (MCP1) Biomarker Activity (AID 2283046).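 Further: MCP-1 level quantified by ELISA 24 h after dosing.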 As to conditions: primary human coronary artery smooth muscle cells; actives raise or lower the signal.

Experiment [8] in a line: BSK_CASM3C_Proliferation: Cell Proliferation Assessment in the BioMAP Diversity Plus: CASM3C Assay (AID 2283047).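 Further: sulforhodamine B total protein stain as relative cell number at 560 nm; sub-confluent cells exposed 48 h before staining; fitted both ways against DMSO so gain or loss of cell number.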 As to conditions: primary human coronary artery smooth muscle cells.
Read-out in experiment [9]: Monokine induced gamma interferon (MIG), CXCL9 (gene 4283)
The experiment is described as follows: BSK_CASM3C_MIG: BioMAP Diversity Plus: CASM3C Assay for Monokine induced gamma interferon (MIG) Biomarker Activity (AID 2283048).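 Further: MIG protein level measured by ELISA.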 As to conditions: primary human coronary artery smooth muscle cells; actives raise or lower the signal.

Read-out in experiment [10]: serum amyloid A (SAA), SAA1 (gene 6288)
Put plainly: BSK_CASM3C_SAA: BioMAP Diversity Plus: CASM3C Assay for serum amyloid A (SAA) Biomarker Activity (AID 2283049).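 Further: SAA protein level quantified by ELISA.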 As to conditions: primary human coronary artery smooth muscle cells; actives raise or lower the signal.

Several values for one entry are separate records, joined by “and”; a condition that tells them apart may be missing. Equal values may be shown once. Where a structure was tested more than once in an assay, its records may differ in their call. Activity calls are given as the source filed them. How the source made its calls: active means hit-call score of the fitted dose curve at least 0.9, where 1 is the maximum; inactive means score below 0.9.

Consider `O=C(Cl)C(F)(F)C(F)(F)C(F)(F)C(F)(F)C(F)(F)C(F)(F)C(F)(F)F`, for which the outcome in experiment [1], in experiment [2], in experiment [3], in experiment [4], in experiment [5] and in experiment [6] was inactive. Besides, the outcome in [7], in experiment [8], in [9] and in experiment [10] was inactive.

`NC(O)(C(F)(F)F)C(F)(F)F`: the result in experiment [1], in [2], in [3], in experiment [4], in experiment [5] and in experiment [6] was inactive. Moreover, the result in [7], in experiment [8], in experiment [9] and in experiment [10] was inactive. In [5], the AC50 (commonly the midpoint of the concentration-response curve, whichever way the signal moves) was 43.4 µM (active).

In the case of `O=C(c1ccccc1)c1ccc(O)cc1O`, the outcome in experiment [1], in experiment [2], in [3], in experiment [4], in experiment [5] and in [6] was inactive. Besides, the outcome in [7], in experiment [8], in [9] and in experiment [10] was inactive.

Consider `O=C(O)C(F)(F)C(F)(F)C(F)(F)OC(F)(F)F`, for which the outcome in [1], in experiment [2], in [3], in experiment [4], in [5] and in [6] was inactive. The outcome in [7], in experiment [8], in [9] and in experiment [10] was inactive.

Turning to `C[Si](Cl)(Cl)CCC(F)(F)C(F)(F)C(F)(F)C(F)(F)C(F)(F)C(F)(F)F`, the outcome in experiment [1], in experiment [2], in [3], in experiment [4], in experiment [5] and in experiment [6] was inactive. Also, the result in [7], in experiment [8], in experiment [9] and in [10] was inactive.

Consider `O=C=Nc1cccc2c(N=C=O)cccc12`, for which the outcome in experiment [1], in experiment [2], in experiment [3], in experiment [4], in [5] and in experiment [6] was inactive. In addition, the result in experiment [7], in experiment [8], in experiment [9] and in [10] was inactive.

As for `OCC(F)(F)C(F)(F)C(F)(F)C(F)(F)C(F)(F)C(F)(F)CO`, the result in experiment [1], in experiment [2], in experiment [3], in [4], in experiment [5] and in [6] was inactive. In addition, the result in experiment [7], in [8], in experiment [9] and in [10] was inactive.

Turning to `O=C(O)CCC(F)(F)C(F)(F)C(F)(F)F`, the result in experiment [1], in experiment [2], in [3], in experiment [4], in experiment [5] and in experiment [6] was inactive. Further, the result in [7], in [8], in experiment [9] and in [10] was inactive.

On to `CCN(CCO)S(=O)(=O)C(F)(F)C(F)(F)C(F)(F)C(F)(F)C(F)(F)C(F)(F)C(F)(F)C(F)(F)F`, for which the outcome in [1], in experiment [2], in [3], in experiment [4], in experiment [5] and in [7] was inactive. In addition, the result in experiment [10] was inactive. For the same compound, the AC50 in [4] is 15.6 µM (active); in [5], 35.3 µM (active); in experiment [6], 7.08 µM (active) and 8.16 µM (active); in experiment [8], 15.5 µM (active) and 16.5 µM (active); in [9] it was 8.09 µM (active) and 7.66 µM (active); in [10] it was 7.99 µM (active).

Take `OCC(F)(F)C(F)(F)C(F)(F)C(F)(F)C(F)(F)C(F)(F)C(F)(F)C(F)(F)CO`: the outcome in experiment [1], in [2], in [3], in [4], in experiment [5] and in [6] was inactive. In addition, the result in experiment [7], in [9] and in [10] was inactive. Further, in [8], the AC50 is 49.9 µM (active) and 45.4 µM (active).

`O=C(Cl)C(F)(F)C(F)(F)C(F)(F)C(F)(F)C(F)(F)C(F)(F)F`: the outcome in experiment [1], in experiment [2], in experiment [3], in experiment [4], in experiment [5] and in experiment [6] was inactive. Moreover, the outcome in experiment [7], in experiment [8], in [9] and in [10] was inactive.

As for `CO[Si](C)(CCC(F)(F)C(F)(F)C(F)(F)C(F)(F)C(F)(F)C(F)(F)F)OC`, the outcome in [1], in experiment [2], in [3], in experiment [4], in experiment [5] and in experiment [6] was inactive. Also, the outcome in experiment [7], in experiment [8], in experiment [9] and in [10] was inactive.

Consider `CCN(CC)c1ccc2c(c1)Oc1cc(N(CC)CC)ccc1C21OC(=O)c2ccccc21`, for which the result in experiment [1], in experiment [2], in [3], in [4], in experiment [5] and in experiment [6] was inactive. Also, the result in experiment [7], in [8], in experiment [9] and in [10] was inactive.

With `C[C@]12CC[C@H]3C(=CCc4cc(O)ccc43)[C@@H]1CCC2=O`, the result in experiment [1], in experiment [2], in experiment [3], in experiment [4], in experiment [5] and in experiment [7] was inactive. Further, the outcome in experiment [8], in experiment [9] and in [10] was inactive. Further, in experiment [6], the AC50 was 14.3 µM (active).

On to `Cc1cnccn1`, for which the outcome in [1], in experiment [2], in experiment [3], in experiment [4], in experiment [5] and in experiment [6] was inactive. For the same compound, the result in experiment [7], in experiment [9] and in experiment [10] was inactive. In experiment [8], the AC50 was 196 nM (active).

For `OCC(O)CC(F)(F)C(F)(F)C(F)(F)C(F)(F)F` (centres undefined), the result in experiment [1], in experiment [2], in experiment [3], in experiment [4], in experiment [5] and in [6] was inactive. Further, the result in experiment [7], in experiment [8], in experiment [9] and in experiment [10] was inactive.

Values taken from PubChem BioAssay (EPA / NIEHS).
